Shown is part of a subset that was picked to be rich in hits.
TTR transcr act – activators of transthyretin transcription; AID 1117267; activation, % at 16.7 µM; 92,000 compounds, 1.3% hits; SH-SY5Y TTR promoter Gaussia luciferase, luminescence; 100% = recombinant luciferase protein wells;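 active means activation above the mean of all tested compounds plus 3 SD, cut at about 9.5% in these data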;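 further: cells exposed to compounds for one day before reading; 0% = median of all test compound wells on the plate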
TTR inh HuH7 – counter-screen for TTR activators: TTR transcription inhibitors in HuH7 cells | shares compounds with TTR transcr act | HuH7 TTR promoter-Gaussia luciferase reporter, luminescence | inhibition, % at 16.7 µM | 1,100 compounds, 4% hits;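 active means average inhibition above the solvent-only control wells' mean plus 3 SD, cut at about 15% in these data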;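 further: 0% = cells with DMSO only and 100% = cells with inhibitor control FD; inhibitors lower well luminescence so higher value means more inhibition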
TTR up confirm – human TTR transcription activation, confirmation. shares compounds with TTR transcr act. SHSY5Y TTR promoter Gaussia luciferase, luminescence; 100% = purified Lucia enzyme wells, no cells. activation, % at 16.7 µM. 1,100 tested, under 10 active;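 active means mean activation above a set limit taken from the earlier primary screen, cut at about 11% in these data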;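 further: 0% = DMSO-treated cells and 100% = recombinant Lucia luciferase without cells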
* hit, by the source's call.

SMILES | TTR transcr act | others
COC(CNC(=O)[C@H](Cc1c[nH]c2ccccc12)NC1(C(=O)NCc2ccccc2)CCCCC1)OC | -2
O=C(Nc1cccc(C(=O)Nc2ccc(Br)cc2)c1)c1ccccc1 | 2
COc1ccc(-c2ccc3c(c2)C2CC3CCN2S(=O)(=O)c2ccccc2C)cc1 (stereo not given) | 3
Cn1nnnc1Sc1ncnc2scc(-c3cnc(N)nc3)c12 | 0
COc1ccc(/C=C(\C#N)C(=O)OCC(=O)NC(C)c2ccccc2)cc1 (stereo not given) | 17* | TTR inh HuH7=-12;TTR up confirm=0
Cc1cnc(NC(=O)CCCc2nc3ccccc3s2)s1 | 13* | TTR inh HuH7=16*;TTR up confirm=1
CC1(C)C=C2C(N(Cc3ccc4c(c3)OCO4)C(=N)N2C(=O)OCc2ccccc2)n2c(=O)n(-c3ccccc3)c(=O)n21 (stereo not given) | 1
O=C(NNc1ccccc1F)c1ccccc1 | 0
C#CCNC(=O)C[C@H]1C[C@@]2(C(=O)OC)C(=C[C@H](C(C)C)O[C@@H]2C2CC2)N(CCCCCCCC)C1=O | 0
O=C(Cc1ccc(F)cc1)N/N=C/c1ccccn1 | 1
CC1=C(C(=O)Nc2ccc(C)cc2)C(c2ccc(N(C)C)cc2)NC(=O)N1 (stereo not given) | 1
CSc1cccc(NC(=O)CCNS(=O)(=O)c2ccc3[nH]c(=O)oc3c2)c1 | -1
Cc1cc(C)c(NC(=O)COC(=O)C2CCCO2)c(C)c1 (stereo not given) | 0
CCN1C(=O)[C@H]2[C@@H](c3ccc(OC)cc3)N[C@]3(CCCN(Cc4ccco4)C3=O)[C@H]2C1=O | 4
CC(C)(O)C#Cc1ccc(CN2CCN(C3CCCC3)C(CCO)C2)cc1 (stereo not given) | -1
O=C(c1ccc(COc2ccccc2Cl)o1)N1CCCC1 | 10* | TTR inh HuH7=-11;TTR up confirm=0
C[C@H]1CCC[C@H](O)CC(=O)c2c(O)cc(O)cc2CC(=O)O1 | -2
CC(C)[C@H](NC(=O)OCc1ccccc1)C(=O)N[C@@H](Cc1ccccc1)C1(O)CN(C)C(C(=O)NCc2ccccn2)CO1 (stereo not given in full) | 1
O=C(O)CCn1[nH]c(=O)ccc1=O | 27* | TTR inh HuH7=-9;TTR up confirm=1
COc1ccc(Cc2nnc(NC(=O)c3ccc(OC(C)=O)cc3)s2)cc1OC | 5
Cc1cccc(C(=O)Nc2nnc(Cc3ccccc3)s2)c1 | -2
COc1ccc(CCn2c(C)nc3ccccc3c2=O)cc1OC | 0
COC(=O)C1=C(C)NC(=O)C1(NC(=O)c1ccncc1)C(F)(F)F (stereo not given) | -1
O=[N+]([O-])c1cccc(-c2nc(-c3ccccn3)no2)c1 | 0
CC(=O)c1cccc(NC(=O)C2Cc3c(-c4ccccc4)ccnc3O2)c1 (stereo not given) | -1
SMILES | TTR transcr act | others
CCSc1ccc([C@@H]2[C@H]3C(=O)N(C)C(=O)[C@H]3[C@]3(C(=O)OC)CCCCN23)cc1OC | 0
N#Cc1cc2cc(Cl)ccc2[nH]c1=O | -1
Cc1ccc2c(c1)nnn2C1CCN(C(=O)NCc2ccccc2)CC1 | 9.7* | TTR inh HuH7=6;TTR up confirm=-1
CC1=C(C)[N+](=O)C2CCCCC2N1[O-] (stereo not given) | 13* | TTR inh HuH7=-6;TTR up confirm=0
O=C(NCC1CC1)c1ccc(Nc2nc3ccc(Br)cc3[nH]2)cc1 | 34* | TTR inh HuH7=1;TTR up confirm=-1
CN1C(=O)C(c2cn(C)c3ccccc23)(c2cn(C)c3ccccc23)c2cc(Br)ccc21 | 0
COC(=O)c1cc(NCc2ccccc2F)ccc1N1CCOCC1 | 10* | TTR inh HuH7=-9;TTR up confirm=-1
CCS(=O)(=O)Nc1ccc(-c2nnc(SCC(=O)OC)o2)cc1 | 10* | TTR inh HuH7=-7;TTR up confirm=0
Cc1ccsc1CNC12CC3CC(CC(C3)C1)C2 | 9.7* | TTR inh HuH7=-8;TTR up confirm=1
C=CCC[C@@H](Cc1ccc(F)cc1)C(=O)OC[C@H](Cc1c[nH]c2ccccc12)NC(=O)[C@@H](CC=C)CC(=O)N[C@H](CO)Cc1ccccc1 | -4
O=C(NCCN1C(=O)S/C(=C\c2cccs2)C1=O)c1ccco1 | 1
NC(=O)c1nsc(C(=O)N(CC(=O)NC2CCCCC2)c2cccc(F)c2)c1N | 1
CC(C)c1ccccc1NC(=O)C1CCCN(C(=O)c2ccc(Cl)cc2)C1 (stereo not given) | 0
O=c1nc(SCc2ccc(Cl)cc2)nc(-c2ccccc2)[nH]1 | -1
O=C(NNC(=O)c1ccccc1O)c1ccc(Br)cc1 | 1
Cc1cn(C2CC(OC(=O)C(C)C)C(CO)O2)c(=O)[nH]c1=O (stereo not given) | 0
CCCCCn1c(=O)c(Cc2ccccc2)c(O)c2ccccc21 | -2
O=C(OCC#CCSc1nnc(-c2cccc3ccccc23)o1)c1cccc(C(F)(F)F)c1 | 4
CC(=O)N/C(=C/c1ccc(OS(=O)(=O)c2ccc(C)cc2)cc1)C(=O)Nc1ccc(C(=O)O)cc1 | 0
CC(C)CNC(=O)OCc1cn(Cc2cccc(Cl)c2)nn1 | 1
Cc1ccc2nc(C(C)(C)C)c(Cc3cccc(Cl)c3)n2c1 | -1
O=C1CC(c2ccccc2)=C(c2ccccc2)C1c1ccccc1 (stereo not given) | -3
c1ccc(-c2cc(-c3ccncc3)nc3ccc4ccccc4c23)cc1 | 11* | TTR inh HuH7=12;TTR up confirm=-1
Cc1ccc2nc(/C(C#N)=C\c3ccc(Oc4ccc([N+](=O)[O-])cn4)cc3)[nH]c2c1 | -1
C[C@H]1CCCN1c1ccc2c(c1)OCCCN(C1CC1)S2(=O)=O | 0
SMILES | TTR transcr act | others
COC(=O)CCc1c(C)c(C(=O)c2cc(OC)c(OC)c(OC)c2)c2ccccn12 | -1
Cc1ccc(S(=O)(=O)N(C)C)cc1NC(=O)C(C)N(C)CCOc1ccc(Cl)cc1 (stereo not given) | -2
COc1ccc(CNc2ncc(-c3ccccc3)n2C)c(OC)c1OC | 11* | TTR inh HuH7=5;TTR up confirm=-1
COc1ccc(/C=C(\C#N)C(=O)OCCNC(=O)c2ccncc2)cc1 | 6
Cc1csc(NC(=O)CCNS(=O)(=O)c2ccc3c(c2)c(=O)n(C)c(=O)n3C)n1 | 4
CN(C)c1ccc(CNS(=O)(=O)c2ccc3c(c2)C(C)(C)C(=O)N3C)cc1 | 0
COC(=O)C[C@@H]1CC[C@@H](NC(=O)C2CCC2)[C@@H](CO)O1 | 3
CCN(CC)CCNC(=O)Cc1nn(Cc2ccccc2)c(=O)c2ccccc12 | 0
COC(=O)c1ccc2nc(C3CCCCC3)c(Cc3ccccc3)n2c1 | 14* | TTR inh HuH7=14;TTR up confirm=-1
Cc1cccc(C(=O)Nc2onc(C)c2C#N)c1 | 5
Cc1ccc(-c2nc3ccccc3nc2-c2ccccc2)cc1 | 2
Cc1cc(NC(=O)C(C)SCC(=O)OC(C)C(=O)Nc2cccc(C#N)c2)no1 (stereo not given) | 0
CNC(=O)CCc1nc(-c2ccc(C(C)C)cc2)no1 | 0
COC(=O)C1=C(C)NC(=O)/C1=C\c1cc(C)n(-c2ccccc2F)c1C | 1
Nc1nc(N)nc(Cc2ccccc2O)n1 | -1
Cc1ccc(-c2nc(N)sc2CC(=O)OCC(=O)NC2CCCC(C)C2C)cc1 (stereo not given) | 15* | TTR inh HuH7=-11;TTR up confirm=1
O=C(CCCSc1nc2ccccc2s1)NCc1ccc2c(c1)OCO2 | 0
CCOc1ccccc1NC(=O)Cn1cnc2c(cnn2-c2ccc(C)c(C)c2)c1=O | 11* | TTR inh HuH7=-6;TTR up confirm=0
